From PubChem BioAssay (EPA / NIEHS)
Activity calls are given as the source filed them. Rule for the calls: active = hit-call score of the fitted dose curve at least 0.9, where 1 is the maximum; inactive = score below 0.9.

Key:
Conditions in all cases: mRNA level, 48 h; actives raise or lower the signal
[1] = read-out: Peroxisomal acyl-coenzyme A oxidase 1 (ACOX1) gene, ACOX1 (gene 51); assay: LTEA_HepaRG_ACOX1: Life Technologies and Expression Analysis (LTEA) Assay for Peroxisomal acyl-coenzyme A oxidase 1 (ACOX1) gene using HepaRG (AID 2283467)
Procedure, shortened: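 ACOX1 transcript levels were quantified by TaqMan qRT-PCR against three housekeeping genes after 48 h chemical exposure of differentiated human HepaRG cells. Exposure used eight half-log steps topping at 100 uM, 0.5% DMSO vehicle, in duplicate. Bidirectional curve fits were made relative to DMSO.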

[2] = read-out: Alkaline Phosphatase, Placental (ALPP) gene, ALPP (gene 250); assay: LTEA_HepaRG_ALPP: Life Technologies and Expression Analysis (LTEA) Assay for Alkaline Phosphatase, Placental (ALPP) gene using HepaRG (AID 2283468);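 for AC50: differentiated human HepaRG liver cells in serum-free induction medium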
Procedure, shortened: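 ALPP transcript level, measured by qRT-PCR and normalized to three housekeeping genes (ACTB, GAPDH, POLR2A), after 48 h dosing of differentiated HepaRG in serum-free induction medium. Top concentration 100 uM with half-log dilutions (8 points, 0.5% DMSO, duplicates); bidirectional fitting relative to DMSO.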

[3] = read-out: Bcl-2 (BAD) gene, BAD (gene 572); assay: LTEA_HepaRG_BAD: Life Technologies and Expression Analysis (LTEA) Assay for Bcl-2 (BAD) gene using HepaRG (AID 2283469)
Procedure, shortened: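 Read-out: qRT-PCR of BAD mRNA, normalized to three housekeeping genes. Human HepaRG cultures got 48 h chemical exposure in 0.5% DMSO, duplicate eight-point half-log series topping at 100 uM. Gain or loss of signal fitted versus DMSO vehicle.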

[4] = read-out: Bcl-2 (BAX) gene, BAX (gene 581); assay: LTEA_HepaRG_BAX: Life Technologies and Expression Analysis (LTEA) Assay for Bcl-2 (BAX) gene using HepaRG (AID 2283470)
Procedure, shortened: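 Human HepaRG cells treated in duplicate for 48 h across eight concentrations (max 100 uM, 0.5% DMSO); BAX expression measured by qRT-PCR.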

[5] = read-out: adenosine kinase (ADK) gene, ADK (gene 132); assay: LTEA_HepaRG_ADK: Life Technologies and Expression Analysis (LTEA) Assay for adenosine kinase (ADK) gene using HepaRG (AID 2283471)
Procedure, shortened: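 Differentiated HepaRG cells dosed 48 h in serum-free induction medium, 0.5% DMSO vehicle, eight half-log concentrations from 100 uM, in duplicate. ADK mRNA by TaqMan qRT-PCR normalised to ACTB, GAPDH, POLR2A; bidirectional fit versus DMSO.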

[6] = read-out: Alpha-fetoprotein (AFP) gene, AFP (gene 174); assay: LTEA_HepaRG_AFP: Life Technologies and Expression Analysis (LTEA) Assay for Alpha-fetoprotein (AFP) gene using HepaRG (AID 2283472)
Procedure, shortened: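 Measures AFP mRNA change in HepaRG after 48 h chemical exposure (8 half-log concentrations, highest 100 uM, 0.5% DMSO). Fold change relative to DMSO, fitted in both directions.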

BCL2L11 (gene 10018) = assay: LTEA_HepaRG_BCL2L11: Life Technologies and Expression Analysis (LTEA) Assay for Bcl-2 (BCL2L11) gene using HepaRG (AID 2283473)
Procedure, shortened: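 BCL2L11 transcript levels are measured by Fluidigm qRT-PCR, normalized to three housekeeping genes. HepaRG cultures were plated 48 h, then treated 48 h with test chemical (top 100 uM, half-log, 0.5% DMSO vehicle); curves were fitted bidirectionally against DMSO.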

[7] = read-out: Apoptosis regulator Bcl-2 (Homo sapiens) (UniProt P10415); assay: LTEA_HepaRG_BCL2: Life Technologies and Expression Analysis (LTEA) Assay for Bcl-2 gene using HepaRG (AID 2283475)
Procedure, shortened: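 Each chemical was tested in duplicate on HepaRG cultures held in serum-free induction medium for 48 h, highest concentration 100 uM with half-log dilutions. Transcript levels came from multiplexed qRT-PCR, normalised to housekeeping genes; activity was scored in either direction relative to DMSO.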

[8] = read-out: Bcl-2 (BID) gene, BID (gene 637); assay: LTEA_HepaRG_BID: Life Technologies and Expression Analysis (LTEA) Assay for Bcl-2 (BID) gene using HepaRG (AID 2283476)
Procedure, shortened: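 Assay used HepaRG hepatic cells treated 48 h in serum-free medium with half-log dilutions from 100 uM. Endpoint: BID mRNA, qRT-PCR, normalized to ACTB/GAPDH/POLR2A.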

Caspase-3 (Homo sapiens) = Caspase-3 (Homo sapiens) (UniProt P42574); assay: LTEA_HepaRG_CASP3: Life Technologies and Expression Analysis (LTEA) Assay for cysteine-aspartic acid protease (CASP3) using HepaRG (AID 2283477)
Sequence of Caspase-3 (Homo sapiens) (P42574 whole entry, looked up): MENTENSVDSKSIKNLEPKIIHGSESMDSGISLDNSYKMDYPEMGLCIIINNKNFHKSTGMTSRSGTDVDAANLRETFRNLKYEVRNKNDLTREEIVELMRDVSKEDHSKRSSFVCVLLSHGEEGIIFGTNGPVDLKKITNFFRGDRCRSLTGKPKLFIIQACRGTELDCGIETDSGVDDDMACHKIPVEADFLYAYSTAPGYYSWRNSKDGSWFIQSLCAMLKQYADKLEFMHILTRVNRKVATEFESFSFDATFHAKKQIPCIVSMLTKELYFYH
Procedure, shortened: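 Expression of CASP3 was quantified by TaqMan qRT-PCR against three housekeeping genes (ACTB, GAPDH, POLR2A), bidirectionally versus 0.5% DMSO. HepaRG cultures received compounds in duplicate, top 100 uM with half-log steps, for 48 h in serum-free induction medium.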

[9] = read-out: Cytochrome P450 (CYP24A1), CYP24A1 (gene 1591); assay: LTEA_HepaRG_CYP24A1: Life Technologies and Expression Analysis (LTEA) Assay for Cytochrome P450 (CYP24A1) using HepaRG (AID 2283478)
Procedure, shortened: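 mRNA of CYP24A1 quantified by TaqMan qRT-PCR (ACTB/GAPDH/POLR2A normalization) after 48 h chemical exposure of HepaRG cells, top concentration 100 uM, half-log steps, 0.5% DMSO vehicle, duplicates. Curves fitted bidirectionally against DMSO baseline.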

[10] = read-out: Cytochrome P450 (CYP1A2), CYP1A2 (gene 1544); assay: LTEA_HepaRG_CYP1A2: Life Technologies and Expression Analysis (LTEA) Assay for Cytochrome P450 (CYP1A2) using HepaRG (AID 2283479)
Procedure, shortened: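 CYP1A2 transcript measured by TaqMan qRT-PCR against three housekeeping genes after 48-hour chemical exposure of HepaRG cells. Eight-point half-log series topping at 100 uM in 0.5% DMSO, duplicates; gain or loss fitted relative to vehicle.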

[11] = read-out: cysteine-aspartic acid protease (CASP8), CASP8 (gene 841); assay: LTEA_HepaRG_CASP8: Life Technologies and Expression Analysis (LTEA) Assay for cysteine-aspartic acid protease (CASP8) using HepaRG (AID 2283480)
Procedure, shortened: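 CASP8 transcript measured by TaqMan qRT-PCR with ACTB/GAPDH/POLR2A normalization, after 48 h chemical exposure of HepaRG cells in serum-free induction medium. Eight concentrations, top 100 uM, half-log steps, 0.5% DMSO vehicle; fits in both directions versus DMSO.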

[12] = read-out: Cytochrome P450 (CYP2B6), CYP2B6 (gene 1555); assay: LTEA_HepaRG_CYP2B6: Life Technologies and Expression Analysis (LTEA) Assay for Cytochrome P450 (CYP2B6) using HepaRG (AID 2283481)
Procedure, shortened: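 CYP2B6 transcript level quantified by qRT-PCR against three housekeeping genes, fitted bidirectionally relative to DMSO. HepaRG cultures received chemicals for 48 h, 8-point half-log series from 100 uM in 0.5% DMSO, duplicate wells, serum-free induction medium.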

CYP2C8 (gene 1558) = assay: LTEA_HepaRG_CYP2C8: Life Technologies and Expression Analysis (LTEA) Assay for CYP2C8 using HepaRG (AID 2283483)
Procedure, shortened: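 CYP2C8 expression measured by TaqMan qRT-PCR and normalized to three housekeeping genes. HepaRG cultures were treated for 48 h with an eight-point half-log series topping at 100 uM, vehicle 0.5% DMSO, duplicates; fitted both directions against DMSO.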

CYP2C9 (gene 1559) = assay: LTEA_HepaRG_CYP2C9: Life Technologies and Expression Analysis (LTEA) Assay for CYP2C9 using HepaRG (AID 2283484)
Procedure, shortened: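 CYP2C9 transcript level, quantified by TaqMan qRT-PCR against three housekeeping genes, was fitted bidirectionally relative to 0.5% DMSO. HepaRG cultures were treated 48 h, in duplicate, at eight half-log concentrations topping at 100 uM.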

CYP4A11 (gene 1579) = assay: LTEA_HepaRG_CYP4A11: Life Technologies and Expression Analysis (LTEA) Assay for CYP4A11 using HepaRG (AID 2283486)
Procedure, shortened: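 Readout is CYP4A11 transcript level by qRT-PCR, normalized to three housekeeping genes and fitted bidirectionally against 0.5% DMSO. Human HepaRG cells were treated 48 h, in duplicate, with an 8-point half-log series topping at 100 uM.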

[13] = read-out: Cytochrome P450 2C19 (Homo sapiens) (UniProt P33261); assay: LTEA_HepaRG_CYP2C19: Life Technologies and Expression Analysis (LTEA) Assay for CYP2C19 using HepaRG (AID 2283482)
Procedure, shortened: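 CYP2C19 transcript levels by qRT-PCR, normalized to three housekeeping genes, in HepaRG cells after 48 h chemical exposure. Eight-point half-log series topping at 100 uM, 0.5% DMSO vehicle. Increases and decreases both fitted against DMSO.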

CYP2E1 (gene 1571) = assay: LTEA_HepaRG_CYP2E1: Life Technologies and Expression Analysis (LTEA) Assay for CYP2E1 using HepaRG (AID 2283485)
Procedure, shortened: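 Assay uses 48 h exposure of HepaRG hepatic cells, eight concentrations to 100 uM. Expression of CYP2E1 is quantified by TaqMan qRT-PCR with ACTB, GAPDH and POLR2A normalization; curves fitted in both directions relative to vehicle.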

Measured: AC50

Sequence of Apoptosis regulator Bcl-2 (Homo sapiens) (P10415 whole entry, looked up): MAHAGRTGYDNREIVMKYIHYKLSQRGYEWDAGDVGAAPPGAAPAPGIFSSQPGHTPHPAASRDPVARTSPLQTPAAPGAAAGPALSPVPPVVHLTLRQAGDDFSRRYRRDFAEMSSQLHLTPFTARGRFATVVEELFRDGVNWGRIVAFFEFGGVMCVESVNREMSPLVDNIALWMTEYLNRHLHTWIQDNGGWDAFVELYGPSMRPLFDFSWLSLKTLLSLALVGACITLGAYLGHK
Sequence of Cytochrome P450 2C19 (Homo sapiens) (P33261 whole entry, looked up): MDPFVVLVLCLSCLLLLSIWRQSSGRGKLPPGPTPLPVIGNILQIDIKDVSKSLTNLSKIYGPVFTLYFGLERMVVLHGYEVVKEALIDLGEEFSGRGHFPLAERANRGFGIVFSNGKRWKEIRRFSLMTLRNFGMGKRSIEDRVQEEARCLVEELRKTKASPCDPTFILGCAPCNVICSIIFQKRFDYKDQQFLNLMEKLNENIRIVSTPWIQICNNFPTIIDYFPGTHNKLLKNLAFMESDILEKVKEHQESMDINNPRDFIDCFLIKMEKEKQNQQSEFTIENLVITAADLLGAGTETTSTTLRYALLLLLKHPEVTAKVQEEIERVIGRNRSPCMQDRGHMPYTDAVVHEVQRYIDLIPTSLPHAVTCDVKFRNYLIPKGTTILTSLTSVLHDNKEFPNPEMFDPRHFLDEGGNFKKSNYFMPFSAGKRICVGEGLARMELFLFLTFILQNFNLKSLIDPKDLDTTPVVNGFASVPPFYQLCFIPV

ClC(Cl)=C(c1ccc(Cl)cc1)c1ccc(Cl)cc1
active: [12] 1.59 µM | CYP2C8 (gene 1558) 3.63 µM
not listed: [13] | CYP2E1 (gene 1571)
inactive: all other assays above

CCCCCCCCCc1ccc(O)cc1
active: CYP4A11 (gene 1579) 33.5 µM
not listed: [13] | CYP2E1 (gene 1571)
inactive: all other assays above

CCOP(=S)(OCC)SCSC(C)(C)C
active: [6] 29.5 µM
not listed: CYP2E1 (gene 1571)
inactive: all other assays above

Cc1ccccc1[N+](=O)[O-]
active: [12] 13.9 µM
not listed: CYP2E1 (gene 1571)
inactive: all other assays above

CC#Cc1cc(C)nc(Nc2ccccc2)n1
active: [2] 50 µM | [6] 26.4 µM | BCL2L11 (gene 10018) 13 µM | [10] 7.61 µM | [12] 10.3 µM | CYP2C8 (gene 1558) 48 µM | CYP2C9 (gene 1559) 19.8 µM | CYP2E1 (gene 1571) 13.6 µM | CYP4A11 (gene 1579) 1.1 µM
not listed: [13]
inactive: all other assays above

CCC(C)(CC)c1cc(NC(=O)c2c(OC)cccc2OC)on1
active: [6] 28.9 µM | [10] 10.3 µM | [12] 3.2 µM | CYP2C8 (gene 1558) 3.26 µM | CYP2E1 (gene 1571) 15 µM | CYP4A11 (gene 1579) 26.2 µM
not listed: [13]
inactive: all other assays above
